The structures appear in SMILES notation. Out of some 360,000 compounds screened, about 9,100 (2.5%) were called active. About 4% were inconclusive and are not listed. Only a selection was taken, and actives are over-represented in it overall. A number with no mark means an inactive call. Rule as the data show it: active = max response below about -50%; inconclusive = no clear call, values can overlap the other calls; inactive = above that.
% is scaled to controls: 0 for no effect and ±100 for the full control effect.

D(3) dopamine receptor (Homo sapiens), sequence (P35462 whole entry, looked up): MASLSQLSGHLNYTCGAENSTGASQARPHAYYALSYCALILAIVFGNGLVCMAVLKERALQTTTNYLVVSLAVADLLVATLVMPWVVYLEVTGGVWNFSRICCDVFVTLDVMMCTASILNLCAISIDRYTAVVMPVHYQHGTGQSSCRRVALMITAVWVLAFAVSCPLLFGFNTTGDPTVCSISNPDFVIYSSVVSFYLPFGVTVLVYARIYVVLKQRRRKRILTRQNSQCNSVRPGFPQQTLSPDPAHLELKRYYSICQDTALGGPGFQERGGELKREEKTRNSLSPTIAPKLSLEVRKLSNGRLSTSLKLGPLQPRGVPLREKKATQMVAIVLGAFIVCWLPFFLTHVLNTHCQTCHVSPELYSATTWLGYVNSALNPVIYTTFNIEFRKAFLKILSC

This assay addresses D(3) dopamine receptor (Homo sapiens) (UniProt P35462). Nature of the assay: qHTS of D3 Dopamine Receptor Antagonist: qHTS. The settings on record: D3R cells, DiscoveRx beta-arrestin luminescence, antagonist mode; active compounds read low. The method in brief: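 Cells expressing the human receptor were seeded at 1500 cells/well, incubated overnight at 37 degrees C in 5% CO2, then exposed to library compounds with dopamine controls for 90 minutes at 37 degrees C before luminescent detection.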
In the case of `CSCc1nnc(NC(=O)c2ccc(S(=O)(=O)N3CCCCC3C)cc2)o1` (stereo unspecified), the max response, negative = inhibition was -20%.
Take `COC(=O)c1ccc2nc(-c3ccc(OC)c(OC)c3)c(Cc3ccccc3)n2c1`: the max response, negative = inhibition is 1.12%.
Then `COc1ccc([C@H]2CC(=O)C[C@@H](CCn3cc(CC4CCCC4)nn3)O2)cc1`, with 5.27%; and `O=C(/C=C/NNC(=O)c1cccc(Br)c1)c1ccccc1`, with 0%.
With `OCCC1CN(Cc2ccccc2-c2ccco2)CCN1Cc1ccsc1` (stereo unspecified) the figure was -16.3%; with `NC(=O)c1ccc(NC(=O)COC(=O)c2ccc([N+](=O)[O-])cc2)cc1`, -15.1%.
With `CCOC(=O)CNC(=O)CSc1nnc(COc2ccc(Cl)cc2)n1CC` the figure was -55.4% (active); with `COc1ccc(N2CCN(C(=O)c3cccs3)CC2)cc1`, -4.36%; with `COC(=O)c1ccc2nc(-c3ccccc3)c(Cc3ccc(OC)cc3C)n2c1`, -9.42%.
In the case of `Cc1cccc(CN2CCN(C3CN(Cc4cn(Cc5cc(C)cc(C)c5)nn4)S(=O)(=O)C3)CC2)c1` (stereo unspecified), the max response, negative = inhibition is 0.506%.
Then `CCNC(=O)C1CCCN(C(=O)c2cc(F)ccc2C)CC1` (stereo unspecified), with 15.3%; and `CC1(C(=O)Nc2ccccc2Br)CCN1C(=O)CC1CC1` (stereo unspecified), with 27.1%; and `COC(=O)[C@@]1(Cc2ccc(OC)cc2)[C@H]2c3cc(C(=O)N4CCCC4)n(Cc4ccc(OC(F)(F)F)cc4)c3C[C@H]2CN1C(=O)c1ccccc1`, with 20.3%.
Then `CC1(C(=O)NCCc2c[nH]c3ccccc23)C=CC2(CCCCC2)N1C(=O)c1ccccc1` (stereo unspecified), with 45.7%; and `COc1ccc(C(=O)C(OP(=O)(OC)OC)c2ccccc2OC)cc1` (stereo unspecified), with 2.58%.
With `CC(=O)N/C(=C/c1ccc(OC(F)F)cc1)C(=O)O` the figure was -58.1% (active); with `COc1ccc(-c2cc(C(=O)NCCCN3CCOCC3)no2)cc1`, 1.86%.
As for `CC1(C(=O)NS(=O)(=O)c2cccc(OC(F)F)c2)CCN1C(=O)COc1ccc(Cl)cc1` (stereo unspecified), the max response, negative = inhibition is 0%.
Then `COC(=O)[C@]12CCCCC=C1N(Cc1ccco1)C(=O)[C@H](CC(=O)NCCCCc1ccccc1)C2`, with -9.24%; and `Cc1c(NS(=O)(=O)c2ccc(NC3CCCC3)c([N+](=O)[O-])c2)c(=O)n(-c2ccccc2)n1C`, with -21.5%; and `O=[N+]([O-])c1ccccc1/C=C/CN1CCCC(CO)C1` (stereo unspecified), with -76% (active).
Then `CSCCC(c1nnnn1Cc1ccccc1)N1CCN(C/C=C/c2ccccc2)CC1` (stereo unspecified), with -87.8% (active); and `Cc1cccc(-n2c(O)c(C=Nc3ccccc3N)c(=O)[nH]c2=O)c1`, with -114% (active); and `O=C(Nc1cc(S(=O)(=O)N2CCOCC2)ccc1Cl)c1cc(=O)c2ccccc2o1`, with 17%.
With `S=C(NCCc1ccccc1)N1CCn2cccc2C1c1ccncc1` (stereo unspecified) the figure was 6.2%; with `OCCNc1nc(Nc2ccc(Cl)c(Cl)c2)nc2ccccc12`, -28.2%; with `COc1ccc(-c2[nH][nH]c(=O)c2NC(=O)c2ccc([N+](=O)[O-])cc2)cc1`, -25.3%.
With `CCOC(=O)C1C(=O)NCC1c1ccccc1` (stereo unspecified), the max response, negative = inhibition was -22.2%.
With `N#Cc1ccsc1NC(=O)CN1CCCCC1` the figure was -12%; with `COc1cccc(CNc2nc(NCc3ccccc3OC)nc3ccsc23)c1`, 31.6%.
Then `CC(C)CCNc1nc(N2CCCC2)c2c(c1C#N)CCN(C)C2`, with -65.7% (active); and `O=C1c2ccccc2-c2ccccc2NC1O` (stereo unspecified), with 0%; and `CC(=O)Nc1cc(-c2ccccc2N(C)C)cn2c(-c3ccc(F)c(Cl)c3)cnc12`, with -55.6% (active).
Then `Cc1cccc(C(=O)NC(=S)N(C)C2CCCCC2)c1`, with -4.93%.
As for `Nc1ccc2[nH]c(=S)sc2c1`, the max response, negative = inhibition is -18.8%.
Then `Cc1cc(Br)ccc1NC(=O)CCCOc1cc(=O)n(C)c2ccccc12`, with -20.6%.
Then `Cc1cccc(CS(=O)(=O)c2ncc(Cl)c(C(=O)Nc3ccc(F)cc3)n2)c1`, with -105% (active).
As for `CC1CC(NC(=S)N(C)C)CC(C)(C)C1` (stereo unspecified), the max response, negative = inhibition is -2.04%.
Then `O=C(N/N=C/c1cc(Cl)cc([N+](=O)[O-])c1O)C(O)(c1ccccc1)c1ccccc1`, with -89.3% (active).
Consider `COc1ccc(OC)c(NC(=O)C2CCCN2S(=O)(=O)c2ccc3c(c2)CC(C)N3C(C)=O)c1` (stereo unspecified), for which the max response, negative = inhibition is -11.1%.
Then `OCCC#Cc1ccc(CN2CCN(Cc3ccsc3)C(CCO)C2)cc1` (stereo unspecified), with -22.9%; and `CC1CCc2[nH]c3ccc(C(=O)N(C)CC(=O)Nc4cccc(F)c4)cc3c2C1` (stereo unspecified), with 3.28%.
With `N#CC1=C(N)C(C#N)(C#N)[C@H](c2ccsc2)[C@H]2COCC=C12` the figure was -56% (active); with `Cc1cccc(N(C)C(=O)c2cc3c(=O)[nH]c4ccc(C)cc4c3s2)c1`, -15.8%.
In the case of `Cc1nn(C)cc1C(=O)NNC(=S)Nc1ccc(Cl)cc1`, the max response, negative = inhibition was -63.2% (active).
With `CN1CCN(c2ccncc2S(=O)(=O)N2CCCC2)CC1` the figure was 22.6%; with `Cc1c(Cl)cccc1NC(=O)NCc1ccc(C)n1C`, 13.8%; with `CCN1CC=C2C(C#N)=C(N)C(C#N)(C#N)[C@H](c3ccoc3)[C@H]2C1`, -11.8%.
With `CC(C)(O)C1=C[N+](=O)CC=C1` the figure was -16.9%; with `Cc1ccc(CN2CCN(/N=C/c3cccnc3)CC2)c(C)c1`, -15%; with `O=C(Nc1ccc(Sc2ccc(Br)cc2)cc1)c1ccco1`, 17.2%.
Then `COC(=O)c1ccc(Oc2nc(Nc3ccc(F)cc3)nc(N3CCCC3)n2)cc1`, with -22.6%; and `CCCCc1ccc(S(=O)(=O)NC(=O)C2(C)CCN2C(=O)c2ccccc2)cc1` (stereo unspecified), with 0.751%; and `COC(=O)c1cc(OC)ccc1-c1ccc(OC)cc1`, with -8.91%.
For the compound `OC(c1ccccc1)(c1ccccc1)C1CCN(CCCOc2ccccc2)CC1`, the max response, negative = inhibition was -8.6%.
Then `CCCCOCCCNC(=O)C[C@@H]1C[C@@]2(C(=O)OCC)CCCC=C2N(CCC2=CCCCC2)C1=O`, with 2.81%.

The record behind these values is PubChem BioAssay AID652054 (National Center for Advancing Translational Sciences (NCATS), 2013).
